# Experimental data as given in PubChem BioAssay.
# Calls of active or inactive are those of the source.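 The calls were made as follows: active = compounds whose cell count with miR-34 switched on is under 0.7 times the count with it off; inactive = the rest.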
# Assay: viability loss with induced miR-34 in A549 – imaging, A549 dox-inducible miR-34, nuclei and caspase counts, primary screen (AID 1347080); also: test concentration not given here
# Details: A549 miR-34 inducible, Hoechst nuclei count, 48 h; hits give low values; cell number ratio, induced over uninduced
row,SMILES,fold change
1,O=C(O)/C=C/CCCCCCCCC(=O)O,0.99 (inactive)
2,CCCCCCCCCCCSCC(=O)O,1.05 (inactive)
3,O=C1N[C@@H]2[C@@H](O)[C@@H](O)[C@H](O)[C@@H](CO)N2C1=O,0.921 (inactive)
4,NC(=O)c1cccc(-c2cccc(OC(=O)NCCCCCCc3ccccc3)c2)c1,0.904 (inactive)
5,CCCCC[C@H](O)/C=C/[C@H]1CC[C@@H](O)[C@@H]1CCCCCCC(=O)O,0.884 (inactive)
6,CCCCCCCCCCCCCCCC(=O)NC(CO)CO,0.966 (inactive)
7,CC(=O)[C@H]1[C@H](C#N)C[C@H]2[C@@H]3CC=C4C[C@@H](O)CC[C@]4(C)[C@H]3CC[C@@]21C,1.01 (inactive)
8,CCCCCCCCCCCCC/C=C/[C@H](O)[C@@H](CO)NC(=O)CCCCCCCCCCCCCCCCCCCCCCC,0.979 (inactive)
9,O=C(O)CCC/C=C\C[C@H]1C(=O)C=C[C@@H]1CC[C@@H](O)CCc1ccccc1,0.93 (inactive)
10,CC(C)CCCC(C)CCCC(C)CCCC(C)CC(=O)O (stereo not given),0.992 (inactive)
11,CCCCCCCC/C=C\CCCCCCCC(=O)Nc1c(C(C)C)cccc1C(C)C,0.999 (inactive)
12,CCCc1oc(CCC(=O)O)c(C(=O)O)c1C,0.885 (inactive)
13,CCCCC(C)(C)[C@H](O)/C=C/[C@H]1[C@H](O)CC(=O)[C@@H]1CCCCCCC(=O)O,0.94 (inactive)
14,O=P(O)(O)OC1[C@@H](O)[C@H](O)C(O)[C@H](O)[C@@H]1O (stereo not given in full),0.924 (inactive)
15,CCCCCC(=O)/C=C/[C@H]1[C@H](O)CC(=O)[C@@H]1CCCCCCC(=O)O,1.03 (inactive)
